The values below come from ChEMBL document CHEMBL3988442, “University of Dundee, Small-Polar-MMV Screening Library” (2021).

About 13,000 (27%) of roughly 48,000 compounds showed an effect of 50% or more. The list shows a part of the results.

The test system of the test is Wolbachia pipientis. Description: Anti-Wolbachia Cell-Based Screen. It is filed as functional. More on the design: scale not given: in the data most compounds retested in dose-response had high values. The following applies: 5 µM.
Regarding `COc1cccc([C@@H]2CN(C(=O)c3ccc(C)cc3O)C[C@H]2C(=O)O)c1`, the “Percent Effect” value came to 2.23%.

Regarding `COc1ccc(C2CC(=O)Nc3c2cnn3C)cc1` (stereo unspecified), the “Percent Effect” value was 32.7%.

`O=C(c1ccon1)N1CCc2ncnc(NCc3cccnc3)c2CC1`: the “Percent Effect” value was -8.818%.

As for `Cc1noc(C)c1CN1CCc2ncnc(-c3ccoc3)c2CC1.O=C(O)C(F)(F)F`, the “Percent Effect” value was found to be 108.1%.

Consider `COc1ccc(CCC(=O)NCCN2CCC(c3cccs3)CC2)cc1`, for which the “Percent Effect” value was 160.9%.

As for `Cc1cc2cc(C(=O)N[C@@H]3CC[C@@H](N4CCCC4)[C@@H]3O)ccc2o1`, the “Percent Effect” value was found to be 117.2%.

In the case of `Cc1cc(NCCO)nc(N2CCC(Cc3ccccc3)CC2)c1C#N.O=C(O)C(=O)O`, the “Percent Effect” value is given as -4.494%.

Regarding `Cc1cc(C)cc(OCCNC(=O)C(C)Sc2nncn2C)c1` (stereo unspecified), the “Percent Effect” value was -3.054%.

With `COc1cccc2c1ccn2CCC(=O)NCCCC(=O)O`, the “Percent Effect” value is 22.13%.

As to `O=C1CN(S(=O)(=O)CC(F)(F)F)CC(O)CN1CCCc1ccccc1` (stereo unspecified), the “Percent Effect” value is recorded as 73.93%.

On to `CCn1ccnc1CN1CCCN(C(=O)c2cccc(C#N)c2)CC1`, for which the “Percent Effect” value was -3.279%.

For the molecule `Cn1ncc2c(=O)[nH]c(CN3CCCc4cc(F)ccc43)nc21`, the “Percent Effect” value worked out at -1.731%.

On to `COc1ccc2c(c1)s/c(=N\C(=O)CSCC(=O)Nc1nccs1)n2C`, for which the “Percent Effect” value is reported as -4.566%.

Take `CNS(=O)(=O)c1csc(C(=O)N(C)Cc2sccc2C)c1`: the “Percent Effect” value came to 1.133%.

Take `Cc1cncc(NCc2ccccc2N2CCOCC2)c1`: the “Percent Effect” value is 0.5273%.

Turning to `Cc1cccnc1N1CCN(C(=O)CCc2ccccn2)CC1`, the “Percent Effect” value is reported as -3.662%.

Take `c1ccc2oc(CCCN3CCCCC3Cn3cncn3)nc2c1` (stereo unspecified): the “Percent Effect” value is recorded as 92.19%.

As for `CC(C)C(C(=O)N1CCN(Cc2ccncc2)CC1)n1cncn1` (stereo unspecified), the “Percent Effect” value is listed as -9.917%.

For `COc1c(C(=O)N2CCC(COCc3ccccc3)C2)c(C)nn1C` (stereo unspecified), the “Percent Effect” value is given as -0.4444%.

For the molecule `Cn1nnnc1SCCNC1CCN(c2ccc3c(c2)OCO3)CC1`, the “Percent Effect” value is reported as -18.49%.

In the case of `CSCCCNC(=O)C(c1cccc(F)c1)N(C)C` (stereo unspecified), the “Percent Effect” value is on record as -14.22%.

For `CS(=O)(=O)CCN1CCN(c2ccc(Cl)cn2)CC1`, the “Percent Effect” value is -5.169%.

In the case of `CC(C)NC(=O)C1CN(Cc2cccs2)Cc2ccnn2C1` (stereo unspecified), the “Percent Effect” value was found to be -1.449%.

For `CNC(=O)[C@H]1C[C@@H]2CCN(Cc3nccs3)C[C@H]2O1.O=C(O)C(F)(F)F`, the “Percent Effect” value was -7.914%.

Turning to `COCCNC(=O)NC1(c2nc(-c3ccncc3)no2)CCCCC1`, the “Percent Effect” value is given as -5.967%.

In the case of `O=C(CN1C(=O)c2ccccc2CS1(=O)=O)c1ccc(Cl)cc1`, the “Percent Effect” value is listed as -11.99%.

Consider `CN1CCC(c2nnc3ccc(C(=O)N4CCCCC4)cn23)C1.O=C(O)C(F)(F)F` (stereo unspecified), for which the “Percent Effect” value was found to be -6.443%.

With `COc1ccccc1N1CCN(C(=O)CCn2ccnc2C)CC1(C)C`, the “Percent Effect” value is 3.273%.

Regarding `COc1ncccc1NC(=O)NC1CCOc2ccccc21` (stereo unspecified), the “Percent Effect” value was 7.033%.

Regarding `CC(=O)N(C)c1nc(CN2CCCC2Cn2nc(C)cc2C)cs1` (stereo unspecified), the “Percent Effect” value was determined as 89.05%.

With `CC(C)CC(O)C1CCN(Cc2cnc(-c3cccs3)nc2)CC1` (stereo unspecified), the “Percent Effect” value was determined as 3.832%.

As to `CC(CCn1cccn1)N1CCC(n2cc(C(C)(C)N)nn2)CC1` (stereo unspecified), the “Percent Effect” value is listed as -1.676%.

As for `O=C(C1CC1)N1CCC2(CCN(Cc3cccc(F)c3)CC2)CC1.O=C(O)C(F)(F)F`, the “Percent Effect” value is recorded as 10.09%.

Consider `CS(=O)(=O)CCCNC1(c2ccc(Br)cc2)CCC1`, for which the “Percent Effect” value is given as 1.327%.

As for `CC(C)(C)OC(=O)NCCNC(=O)c1cnc(-c2ccccc2)nc1`, the “Percent Effect” value is -9.911%.

On to `Cc1cc(C(=O)N2C[C@H](CO)C[C@H](CN3CCOCC3)C2)cnc1C`, for which the “Percent Effect” value was 8.759%.

Regarding `COCCC(=O)N(C)Cc1nc(C(F)(F)F)cs1`, the “Percent Effect” value stood at 98.57%.

For the molecule `CCN(CC)Cc1ccc(C(=O)NC2CCc3cc(Br)ccc32)o1` (stereo unspecified), the “Percent Effect” value was found to be -2.859%.

Turning to `O=C(NCc1cccnc1)c1cn(CCc2ccccc2)nn1`, the “Percent Effect” value came to 77.17%.

For `O=S(=O)(NC[C@H]1OC[C@@H](NCc2cccs2)[C@@H]1O)c1ccccc1`, the “Percent Effect” value was -1.267%.

`CC(C(=O)N(C)Cc1nnc2n1CCC2)S(C)(=O)=O` (stereo unspecified): the “Percent Effect” value is 0.343%.

In the case of `CCCc1ccc(CN2CCN(C(=O)CC(C)C)[C@@H]3CS(=O)(=O)C[C@@H]32)o1`, the “Percent Effect” value is reported as -2.422%.

With `CC(=O)Nc1cc(Br)cnc1OCC(F)(F)F`, the “Percent Effect” value is -6.07%.

As for `CSc1nccc(NCc2cc3n(n2)CCCN(C(=O)C2CCC2)C3)n1`, the “Percent Effect” value was 104.3%.

As for `Cc1nc(CSc2ccc(C(F)(F)F)cn2)no1`, the “Percent Effect” value is -11.09%.

On to `O=C(COCc1ccccc1)N1CCCC1c1noc(C2CC2)n1` (stereo unspecified), for which the “Percent Effect” value is 106.9%.

For `COc1ccc2c(c1)nc1n2[C@@H](CN(C2CCC2)C2CCC2)COC1`, the “Percent Effect” value is reported as -7.437%.

Turning to `COc1cccc(N2CC3(CCN(c4ccc(C)nn4)C3)CC2=O)c1` (stereo unspecified), the “Percent Effect” value is listed as 3.863%.

For `CCOCCN(CCOCC)c1nc(C)nc2sccc12`, the “Percent Effect” value is given as -8.835%.

For the molecule `c1cnn(CC2CCCN2Cc2nc(C3CC3)no2)c1` (stereo unspecified), the “Percent Effect” value amounted to 112.2%.

Take `CN(C)C1CC2(CCN(C(=O)NC3CC3)CC2)c2ccccc21.O=C(O)C(F)(F)F` (stereo unspecified): the “Percent Effect” value is on record as -41.61%.
